Screening data (PubChem BioAssay)
This is a sample that favours compounds with a hit; in the whole collection about 3.4% have one here.
GAA850 FXN act: activators of GAA850 frataxin (FXN) promoter. activation, % at 6 µM. HEK293 lucGAA850 FXN promoter luciferase reporter, 24 h; percent of 10 µM SAHA response. 360,000 compounds, 0.56% hits. AID 540364;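 active = activation above the average of all compounds screened plus 3 SD, cutoff fixed separately per campaign, cut at about 7.5% in these data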;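 also: 0% = DMSO wells and 100% = 10 µM SAHA wells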
PG9 binder: PG9 antibody binding by small molecule | AID 624416 | inhibition, % at 6.7 µM | 360,000 compounds, 0.43% hits | TR-FRET gp120-PG9 antibody binding; in the data active = inhibition above about 8.5%
SMARCA2 activ: SMARCA2 function activation, primary screen | 370,000 compounds, 1% hits | MG213 cells, MMTV-luciferase reporter, dexamethasone, overnight | activation, % at 9.1 µM; in the data active = activation above about 7.8%;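 also: 0% = vehicle wells and 100% = reference activator wells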
HSF1 inhib: HSF1 inhibition | 300,000 compounds, 0.77% hits | activity change, negative = inhibition, % at 7.5 µM (by protocol) | NIH3T3-HGL HSE-luciferase, MG132-induced, luminescence 8 h; hits give low values;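 active = more than half of replicate wells show activity change below -50%, luminescence cut by over half; inconclusive = some wells, but at most half, below -50%; inactive = no replicate well below -50%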;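 also: luciferase reports HSF-1 transcriptional activity via heat shock element; 0% = median of DMSO wells and -100% = zero luminescence signal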
HSP90 inh: HSP90 refolding inhibition in rabbit reticulocyte lysate; AID 1789; luciferase refolding luminescence, 3 h; inhibition, % at 5.6 µM; 290,000 compounds, 0.91% hits;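 active = inhibition above the screen-wide mean plus 3 SD, computed separately per campaign, cut at about 16% in these data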;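 also: 0% = DMSO wells and 100% = 60 µM geldanamycin wells; inhibitors lower the luminescence because luciferase stays unfolded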
AI-2 QS mod: modulates the Vibrio harveyi AI-2 quorum sensing system. Vibrio harveyi JMH597 AI-2 luminescence/OD600 ratio, 9 h; hits give low values; strain lacks LuxN and CqsS sensors; 0 = neutral-control median. activity change, % at 7.5 µM. 300,000 compounds, 0.4% hits; in the data active = activity change below about -75%, passing the limit was not always enough; inconclusive = no clear call, values can overlap the other calls;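 also: luminescence divided by OD600 gain over 9 h not by final OD600 alone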
JMH597 growth rt: retest: blocks Vibrio harveyi JMH597 growth; growth inhibition, % at 7.5 µM; OD600 absorbance, 9 h; lacks LuxN and CqsS sensors; 750 compounds, 1% hits; shares compounds with AI-2 QS mod;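 active = every replicate shows growth inhibition above 50%; inconclusive = at least half, but not all, replicates pass that cutoff; inactive = fewer than half of replicates pass it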
BB721 lum counter: retest counter-screen: BB721 constitutive quorum sensing luminescence decrease; 750 compounds, 95% hits; Vibrio harveyi BB721 luminescence, 9 h; shares compounds with AI-2 QS mod; inhibition, % at 7.5 µM; AID 2727;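 active = inhibition above about 80% in every replicate, not just on average, limit read from the data; inconclusive = at least half of replicates past the limit, but not all; inactive = fewer than half of replicates past the limit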
BB721 growth rt: retest: blocks Vibrio harveyi BB721 growth; AID 2728; 750 compounds, 3% hits; growth inhibition, % at 7.5 µM; OD600 absorbance, 9 h; shares compounds with AI-2 QS mod;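 active = every replicate shows growth inhibition above 50%; inconclusive = at least half but not all replicates above 50% inhibition; inactive = under half of replicates above 50% inhibition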
JMH597 AI-2 mod: Vibrio harveyi AI-2 signaling luminescence modulation – JMH597 strain, confirmation; shares compounds with AI-2 QS mod; Vibrio harveyi JMH597 AI-2 quorum sensing luminescence, 9 h; luxN and CqsS knockout, AI-2 only; inhibition, % at 7.5 µM; 750 compounds, 97% hits;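 active = every replicate shows more than 75% inhibition of signal versus neutral control wells; inconclusive = half to three quarters of replicates exceed 75% inhibition; inactive = fewer than half of replicates exceed 75% inhibition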
* = called active by the depositor; ? = inconclusive; . = no result shown.

SMILES	GAA850 FXN act	PG9 binder	SMARCA2 activ	HSF1 inhib	HSP90 inh	AI-2 QS mod	JMH597 growth rt	BB721 lum counter	BB721 growth rt	JMH597 AI-2 mod
COc1cccc(OCc2nc(-c3ccc(Br)o3)no2)c1	0.5	-0.2	1.8	-0.4	4.0	-82.6*	38.5	95.6*	-1.0	97.2*
Nc1[nH]c(C(=O)c2ccccc2)c(-c2ccccc2Br)c1C(=O)c1cccs1	.	0.4	-1.9	.	.	.	.	.	.	.
c1ccc(OCc2cc(-c3ccccc3)no2)cc1	4.4	-1.3	2.6	20.3	1.7	-96.3*	1.3	99.5*	-0.5	99.6*
Cc1ccc(CCC(=O)Nc2ccc(C#N)cc2)o1	0.4	1.8	-0.9	-1.9	1.6	-79.9*	26.2	90.3*	23.3	92.9*
COc1ccc(C(=O)/C=C/Nc2ccc([N+](=O)[O-])cc2C)c(OC)c1	0.4	.	.	5.5	-4.0	9.3	.	.	.	.
O=C(Nc1ccc(Oc2ccccc2)cc1)C1CC1	2.5	1.2	-1.1	6.7	-3.6	-87.2*	23.1	98.5*	58.7*	96.4*
CNC(C)C#Cc1ccc2c(=O)c3c(OC)cccc3oc2c1 (stereo not drawn)	.	.	.	-1.3	-2.2	28.1	.	.	.	.
Cc1nc(C)c(C(=O)Nc2ccc(Oc3ccccc3)cc2)o1	0.5	1.6	-2.8	2.5	4.0	-82.8*	11.1	90.6*	-43.0	94.0*
COC(=O)[C@]12C[C@H](CC(=O)NCc3cccc(C(F)(F)F)c3)C(=O)N(Cc3cccc4ccccc34)C1=C[C@H](C1CCCC1)O[C@@H]2C	.	.	-6.4	.	.	.	.	.	.	.
c1ccc2c(CSc3nnc(-c4ccncc4)o3)cccc2c1	-0.1	-0.7	-2.1	35.4	5.5	-83.3*	5.0	94.3*	-7.9	95.6*
O=c1c2c(-c3ccccc3)csc2nc2c3ccccc3c(NCCN3CCOCC3)nn12	3.5	1.3	5.3	14.6	5.9	-96.4*	76.5*	99.8*	?	99.9*
O=C(Oc1ccc2c(=O)c(Oc3ccc4ccccc4c3)coc2c1)c1cccnc1	-1.8	-1.2	0.4	7.4	-0.7	-89.2*	18.6	96.6*	?	97.3*
CC(C)c1ccc(OCc2ccc(C(=O)N(C)C)o2)cc1	7.4	-0.4	6.8	23.6	12.2	8.0	.	.	.	.
CCS(=O)(=O)c1ccc2oc(Nc3cccc(OC)c3)nc2c1	3.0	-2.0	6.7	18.1	-2.2	?	-11.2	81.6*	-30.6	88.2*
COc1ccc(/C=C2/SC(=S)N(NS(=O)(=O)c3ccccc3)C2=O)cc1	-0.6	1.1	-1.6	-5.5	-1.0	60.0	.	.	.	.
Cc1ccc(NC(=O)C(=O)c2ccc(C)cc2)cc1	3.3	-1.2	2.0	19.3	0.4	-92.6*	2.9	97.0*	18.9	97.1*
COc1cc(C(=O)O[C@H]2C/C(C)=C/CC[C@]3(C)O[C@@H]3C(O)C2C(C)C)cc(OC)c1OC (stereo partly drawn)	-7.7	-0.2	-2.0	9.4	7.1	0.9	.	.	.	.
c1ccc(NCCCNc2ccccc2)cc1	0.5	1.2	1.5	0.6	-2.4	-80.8*	0.3	93.1*	3.9	92.6*
COC(=O)[C@]12C[C@H](CC(=O)NCCCCc3ccccc3)C(=O)N(Cc3cccc4ccccc34)C1=C[C@H](C1CCCC1)O[C@@H]2C	.	.	-1.0	.	.	.	.	.	.	.
Cc1nn(CC(=O)Nc2ccc(C(=O)N3CCCCC3)cc2)c(=O)c2ccccc12	-0.4	1.1	-2.4	-8.0	-1.1	-81.9*	7.4	92.9*	-10.9	94.2*
COc1ccc(C(C(=O)N(C)C2CCCC2)N(Cc2ccc(F)cc2)C(=O)c2csc(N3CCOCC3)n2)cc1OC (stereo not drawn)	.	.	-1.0	.	.	.	.	.	.	.
CC(=O)c1c(C)cc(C)c(CSc2nnc(-c3ccco3)o2)c1C	1.1	-2.5	-0.3	1.6	-3.9	-80.9*	22.4	88.5*	16.4	91.4*
O=C(C1=C[C@@H](c2ccc3c(c2)OCO3)C[C@@H](OCCCCO)O1)N1CCN(Cc2ccc3c(c2)OCO3)CC1	-0.3	1.6	0.1	3.5	7.3	-0.5	.	.	.	.
CCOC(=O)Nc1ccc(Oc2ccccc2)cc1	6.6	-1.2	2.8	18.8	-2.4	-94.9*	24.5	99.3*	25.7	99.4*
C=CCNc1nc(NCCOC)c2sc(-c3ccccc3)cc2n1	-0.5	-1.4	-3.1	.	.	.	.	.	.	.
SMILES	GAA850 FXN act	PG9 binder	SMARCA2 activ	HSF1 inhib	HSP90 inh	AI-2 QS mod	JMH597 growth rt	BB721 lum counter	BB721 growth rt	JMH597 AI-2 mod
CC(C)(C)c1ccc(/C=N/NC(=O)C2CCCC2)cc1	4.7	0.4	4.1	.	-4.9	-83.2*	31.5	96.2*	?	97.1*
CN(C)S(=O)(=O)c1cccc(NC(=O)Cn2cnc3ccccc3c2=O)c1	-0.8	-0.3	-3.7	-8.3	-1.4	-88.0*	15.0	96.1*	12.7	97.2*
CCOC(=O)C1CCCN(S(=O)(=O)c2cccs2)C1 (stereo not drawn)	2.4	-1.9	-3.7	7.2	4.0	?	16.8	98.6*	-17.6	99.8*
CC(C)C(=O)OCc1cn(-c2ccc(Cl)c(Cl)c2)nn1	1.4	-3.7	-5.2	-3.2	-2.5	-82.1*	1.6	95.1*	-10.9	95.9*
Brc1cccc(CSc2nnc(-c3ccncc3)o2)c1	-5.8	2.7	-4.6	.	0.6	-85.5*	14.6	94.9*	6.2	95.8*
O=C(Cn1cnc2c(nc3n2CCCCC3)c1=O)Nc1cccc(C(F)(F)F)c1	-0.9	-1.9	2.2	-7.0	-2.5	-86.4*	-9.0	94.7*	5.1	95.8*
O=C(Nc1cnn(Cc2ccc(Cl)cc2)c1)c1cnccn1	-0.6	-2.1	2.5	2.3	2.4	-95.7*	1.2	98.9*	7.7	99.3*
Cc1nn(CC(=O)Nc2ccc(C(=O)N3CCCC3)cc2)c(=O)c2ccccc12	0.4	-1.8	-1.9	9.3	6.4	-82.7*	-28.9	94.5*	-22.2	95.8*
N#Cc1c(-c2ccccc2)nc(SCc2ccc(Cl)cc2)[nH]c1=O	1.3	0.7	-0.2	-1.0	1.6	6.0	.	.	.	.
Cc1nn(CC(=O)Nc2cccnc2)c(=O)c2ccccc12	1.9	-0.4	1.5	-7.0	2.3	-95.5*	-0.7	98.5*	-8.9	99.1*
Cc1ncoc1C(=O)Nc1ccc(Oc2ccccc2)cc1	1.4	-2.1	7.7	27.7	-0.8	-96.3*	15.1	98.8*	6.0	99.2*
CN1CCN(S(=O)C23CC4CC(CC(C4)C2)C3)CC1 (stereo not drawn)	-0.2	0.7	-3.8	-2.1	-3.3	35.7	.	.	.	.
COc1cccc(CNC(=O)C[C@H]2CC[C@H]3[C@@H](COc4ccc(NC(=O)c5cccs5)cc4C(=O)N3C)O2)c1	.	.	-3.2	.	.	.	.	.	.	.
CC1=NN(c2ccccc2)C(=O)/C1=C/c1cccs1	1.6	-2.8	-1.4	3.6	1.4	22.5	.	.	.	.
